Screens: PubChem BioAssay, National Center for Advancing Translational Sciences (NCATS)
HEK293 tox: HEK 293 cell cytotoxicity; HEK 293 viability, ATP luminescence (CellTiter-Glo), 48-72 h; Potency, µM (top dose mostly 115 µM), inactives show at the top dose activity change, negative = cytotoxicity, usual class: inhibitors; 94,000 compounds, 6.6% hits; AID 1345083; further: on the % scale 0 is the no-effect control and ±100 the full control effect; nearly all actives have a fitted effect of over 60% in size
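ATP-coupled CellTiter-Glo luminescence served as viability read-out, recorded 10 min after reagent addition at room temperature. HEK 293 cells, 250 cells/well, had been incubated with pintool-transferred compound for 48 or 72 hr at 37 degree Celsius.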
NIH3T3 tox: NIH 3T3 cell cytotoxicity; NIH 3T3 viability, CellTiter-Glo ATP luminescence, 48-72 h; Potency, µM (doses to about 96.7 µM), without a hit: at the highest dose activity change, negative = cytotoxicity, most hits filed as inhibitors; 94,000 compounds, 4.3% hits; AID 1345082; further: on the % scale 0 is the no-effect control and ±100 the full control effect; nearly all actives have a fitted effect of over 55% in size
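Cells were seeded at 400 per well, treated with pin-transferred compound, and kept 48 or 72 hr at 37 °C before CellTiter-Glo addition and luminescence imaging of cellular ATP.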
NPR1 antag: human Npr1 receptor antagonism; Potency, µM (highest dose often 46.3 µM), for inactives: top-dose activity change, negative = inhibition, hits mostly inhibitors; P16066; 76,000 compounds, 1.6% hits; HEK293 hNpr1 GloSensor cGMP, ANP-stimulated luminescence; AID 1347048; calls by dose curve; further: on the % scale 0 is the no-effect control and ±100 the full control effect; nearly all actives have a fitted effect of over 60% in size
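HEK293 cells stably expressing human Npr1 and cGMP GloSensor pGS-40F, loaded 2 h with 2% GloSensor reagent, given compound 30 min at room temperature. Luminescence read before and 20 min after 0.1 nM hNppA.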
FLuc inh-1: inhibitors of firefly (Photinus pyralis) luciferase; P08659; purified P. pyralis luciferase, luminescence, biochemical; Potency, µM (titrated, usually from 115 µM), hits mostly inhibitors; 76,000 compounds, 2.5% hits; further: on the % scale 0 is the no-effect control and ±100 the full control effect; nearly all actives have a fitted effect of over 65% in size
Target sequence (P08659 whole entry, looked up): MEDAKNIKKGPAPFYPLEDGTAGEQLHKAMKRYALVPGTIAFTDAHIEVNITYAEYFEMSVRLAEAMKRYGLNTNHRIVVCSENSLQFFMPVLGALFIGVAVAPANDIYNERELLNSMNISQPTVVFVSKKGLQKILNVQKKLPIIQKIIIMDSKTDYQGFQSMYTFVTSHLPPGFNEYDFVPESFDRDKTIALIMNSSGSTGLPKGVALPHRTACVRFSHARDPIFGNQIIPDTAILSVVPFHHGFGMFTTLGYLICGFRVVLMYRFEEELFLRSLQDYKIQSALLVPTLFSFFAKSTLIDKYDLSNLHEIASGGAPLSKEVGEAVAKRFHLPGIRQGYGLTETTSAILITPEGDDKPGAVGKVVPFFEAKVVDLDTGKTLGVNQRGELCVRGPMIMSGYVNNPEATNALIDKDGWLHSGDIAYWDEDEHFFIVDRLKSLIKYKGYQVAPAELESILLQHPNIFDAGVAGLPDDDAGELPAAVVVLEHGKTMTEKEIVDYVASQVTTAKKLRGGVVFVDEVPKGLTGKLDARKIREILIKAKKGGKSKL
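Inhibitors were tested against purified firefly luciferase in a biochemical, low-substrate format (both substrates at 10uM) and luminescence measured with a CCD imager.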
GPT2 inhibitor: GPT2 alanine aminotransferase inhibition; Q8TD30; Recombinant GPT2, coupled pyruvate oxidase/HRP Amplex Red fluorescence; Potency, µM (series often up to 57.7 µM), for inactives: at the top dose activity change, negative = inhibition, most hits filed as inhibitors; 100,000 compounds, 0.25% hits; further: on the % scale 0 is the no-effect control and ±100 the full control effect; nearly all actives have a fitted effect of over 60% in size
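Inhibition is scored from Amplex Red fluorescence generated when pyruvate oxidase and HRP act on pyruvate released by GPT2. Reactions contain 10ng/uL enzyme, 250uM a-KG and 2mM L-alanine and run 30 min at room temperature.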
FLuc SDR -ATP: firefly luciferase binding stabilization, ATP absent; shares compounds with FLuc inh-1; Purified FLuc-C-HiBiT, Nano-Glo HiBiT luminescence, no ATP; Potency, µM (top dose mostly 32.7 µM), without a hit: at the top dose activation (signal gain), most hits filed as activators; 1,300 compounds, 7.8% hits; AID 1963318; further: nearly all actives have a fitted effect of over 55% in size
FLuc SDR ATP: firefly luciferase binding stabilization, ATP added | shares compounds with FLuc inh-1 | purified FLuc-C-HiBiT + ATP, HiBiT complementation luminescence | Potency, µM (doses to about 32.7 µM), for inactives: top-dose activation (gain of signal), actives largely listed as activators | 1,300 compounds, 8.7% hits | AID 1963319;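 further: signal reports ligand binding via conformational change of the enzyme rather than luciferase catalysis; % of control where 0% means no effect; nearly all actives have a fitted effect of over 55% in size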
FLuc inh-2: inhibitors of firefly luciferase enzymatic activity; 1,300 compounds, 42% hits; shares compounds with FLuc inh-1; Potency, µM (doses to about 32.7 µM), for inactives: top-dose activity change, negative = inhibition, actives largely listed as inhibitors; purified FLuc-C-HiBiT enzyme, luciferin luminescence; further: on the % scale 0 is the no-effect control and ±100 the full control effect; nearly all actives have a fitted effect of over 70% in size
Numbers without * were called inactive; i = inactive; ? = inconclusive; . = no result given; [ ] = dose if it differs, or a comment. Hits are enriched below; roughly 10% of the tested compounds scored in any of these assays. Unless noted, the call rests on the fitted dose curve; in most records, active means well fitted curve in the direction sought with a large enough effect; inconclusive means small, poorly fitted or top-dose-only effect, or another doubt; inactive means no such curve, though single readings can be large; an effect the other way counts as inactive or inconclusive. Potency means the concentration at half of the fitted maximal effect.

SMILES | HEK293 tox | NIH3T3 tox | NPR1 antag | FLuc inh-1 | GPT2 inhibitor | FLuc SDR -ATP | FLuc SDR ATP | FLuc inh-2
CCc1cccc(-n2nnc(-c3nsc(NC(=O)c4cccs4)n3)c2C)c1 | . | . | . | . | . | 13% | 14% | -19%
COc1ccccc1OC(C)C(=O)Nc1ccc(-c2nc3ccccc3s2)cc1 (stereo not given) | . | . | . | . | . | 15% | 13% | -10%
O=C(c1ccc2nnc(-c3cncc(Cl)c3)n2c1)N1CCCC1 | i | -17%[138 µM] | . | . | -6%[88.5 µM] | . | . | .
CN(C)C(=O)c1cccc2c1CCN2C(=O)Nc1ccc(F)cc1 | -5% | -19% | -1% | 13µM* | 1% | 15% | 6.2µM* | 3.9µM*
CC(=O)/C=C/[C@H]1[C@](C)(O)[C@@H](O)[C@H](O)C2C(C)(C)CCC[C@@]21C (stereo not given in full) | . | . | . | . | i | . | . | .
N[S+](=O)([O-])c1ccc(C(=O)N2CC(c3ncc4c(-c5ccccc5)nccn34)C2)cc1 | -7%[172 µM] | ? | 3%[70.6 µM] | i | -1%[88.5 µM] | . | . | .
O=C(NC1CCN(c2ccc3nnc(-c4ccccc4)n3n2)C1)c1ccc(F)cc1 (stereo not given) | 5% | -3% | . | . | . | . | . | .
COCC1CCN(c2ccc(-c3nc(-c4ccccc4C)no3)cn2)C1 (stereo not given) | ? | -25% | ? | 14µM* | -22% | 14% | 16% | ?
CC(C)Oc1cccc(-c2cccc(COc3ccc4c(cnn4CC[S+](C)(=O)[O-])c3)c2)c1 | 28µM* | ? | ? | 6.3µM* | -1% | 13% | 12% | ?
CC(=O)NC1(C)CCN(Cc2cccc(-c3ccc4ccccc4c3)c2)C1 (stereo not given) | 35µM* | 28µM* | ? | 1.8µM* | 0%[88.5 µM] | 12%[49.3 µM] | ? | 11µM*
Fc1ccc(Nc2ncc(-c3cccnc3)c3c2OCC3)cc1 | -11%[172 µM] | ? | -18%[70.6 µM] | 11µM* | i | 19%[49.3 µM] | 14%[49.3 µM] | ?
O=C1c2cnc(-c3cc(F)cc(F)c3)nc2OCCN1Cc1ccc(F)cc1F | ? | -22%[138 µM] | -19%[70.6 µM] | i | i | . | . | .
CN1CCC(CN2CCC3(CC2)OCCN(c2ccc(F)cc2)C3=O)CC1 | ? | ? | 6%[70.6 µM] | i | 2%[88.5 µM] | . | . | .
O=C(Nc1ccc(C2(C(=O)NCc3ccco3)CCCCC2)cc1)C1CC1 | -20% | -26% | -8% | i | -19% | . | . | .
COc1cccc(-c2cc3c(=O)n(CCNC(=O)c4ccccc4Cl)ccn3n2)c1 | ? | -24% | -19% | 13µM* | i | 19% | 13% | ?
CC(C)(C)CN[C@H]1C[C@@H](Cc2cc(CN3CCOCC3)on2)C1(C)C | -5%[172 µM] | -4%[138 µM] | -1%[70.6 µM] | i | 4%[88.5 µM] | . | . | .
O=C(Nc1cccc(Br)c1)c1cc(-c2ccc3c(c2)OCCO3)on1 | . | . | . | . | . | ? | ? | 0.99µM*
Cc1c(CCNC(=O)c2ccc(Br)o2)sc2nc(-c3ccc(Cl)cc3)nn12 | . | . | . | . | . | 19% | 11% | ?
c1ccc(C2=NOC3(CCCN(CC4CCCCC4)C3)C2)cc1 (stereo not given) | ? | ? | . | . | i | . | . | .
CCc1ccccc1Nc1nc(-c2cccc(OC)c2OC)no1 | ? | ? | -20% | 14µM* | i | 21% | 13% | ?
COc1ccc(-c2cc3c(=O)n(CCNC(=O)c4c(F)cccc4F)ccn3n2)cc1 | -28% | -26% | -21% | 4µM* | i | ? | ? | 5µM*
O=C(NC1CCN(c2ccnc3ccnn23)CC1)C1CCCC1 | -18%[172 µM] | -10%[138 µM] | . | . | i | . | . | .
COCCc1ccc(OCc2ccccc2-c2cc(C)n[nH]c2=O)cc1 | 2% | i | -2% | i | i | . | . | .
Cc1cccc(C)c1NC(=O)CN1CCCC1 | . | . | . | . | i | . | . | .
O=C(NCC1CC1)c1cn2cc(-c3ccc(C(F)(F)F)cc3)sc2n1 | ? | ? | . | . | 1% | . | . | .
SMILES | HEK293 tox | NIH3T3 tox | NPR1 antag | FLuc inh-1 | GPT2 inhibitor | FLuc SDR -ATP | FLuc SDR ATP | FLuc inh-2
Cc1cn2nc(C(=O)N3CCOCC3)cc2c(N(C)Cc2ccccc2)n1 | ? | ? | 16% | i | 4% | . | . | .
COc1ccc(-c2ncc3c(n2)OCCN(c2ccccc2)C3=O)cc1F | -27%[172 µM] | ? | 16µM* | 0.71µM* | 3%[88.5 µM] | ? | ? | 3.2µM*
O=C(NCCc1ccccc1)c1nc2cccnc2n(CCc2ccccc2)c1=O | ? | -1% | . | . | i | . | . | .
COC1CCOC2(CCN(C(=O)c3ccccc3F)CC2)C1 (stereo not given) | 1% | -10% | 5% | i | i | . | . | .
O=C1CCC2(CCCO2)CCN1Cc1ccccc1C(F)(F)F (stereo not given) | -3% | -12% | 5% | i | i[11.5 µM] | . | . | .
COc1cccc(NC(=O)CN2C(=O)NC(c3ccc(C)cc3)C3=C2COC3=O)c1 (stereo not given) | ? | ? | -11% | i | i | . | . | .
COC(=O)c1ccccc1NC(=O)CCc1c(C)nc2cc(-c3ccc(Cl)cc3)nn2c1C | . | . | . | . | . | 9% | ? | ?
COc1ccc(CN2CCNc3cc(-c4ccccc4)ncc3C2)cn1 | ? | ? | -14%[70.6 µM] | 14µM* | 5%[88.5 µM] | 23%[49.3 µM] | 14%[49.3 µM] | ?
c1ccc(Nc2cc3c(cn2)CN(Cc2ccn[nH]2)CCN3)cc1 | ? | ? | -21%[70.6 µM] | 7.9µM* | -4%[88.5 µM] | 28%[49.3 µM] | 16%[49.3 µM] | ?
COc1ccccc1/C=C/CN1CCC(n2cc(CN(C)C)nn2)CC1 | ? | ? | -1% | i | 5% | . | . | .
Cc1ccc(CNC(=O)c2nnn3c2COC(c2ccc(C)cc2)C3)cc1 (stereo not given) | -25% | -21% | 3% | i | i | . | . | .
Cc1ccc(C(=O)Nc2ccc(-c3nc4ccccc4s3)cc2C)cc1C | . | . | . | . | . | 9% | 9% | -5%
CN(CCO)c1ccc(-c2nc(CCCc3ccccc3)no2)cn1 | ? | -29% | 0% | 6.3µM* | -10% | 15% | 14% | ?
O=C(NCc1ccc(F)cc1)c1cn2cc(-c3cccc(C(F)(F)F)c3)sc2n1 | -24% | ? | . | . | i | . | . | .
COc1cc(NC(=O)CN2C(=O)NC3(CCC(C(C)(C)C)CC3)C2=O)cc(OC)c1OC (stereo not given) | ? | 0% | -3% | i | -9% | . | . | .
